High-throughput results from PubChem BioAssay.
Platelet DG rel: modulates dense granule release in human platelets | human platelet-rich plasma, SFLLRN dense granule ATP release, luminescence | inhibition, %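 (compounds screened at 7.5 µM in platelet-rich plasma)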 | 0.22% of 300,000 active;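 active means mean replicate score, as percent of positive control, at or above 50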
NTR1 ag: activates human neurotensin receptor 1; P30989; NTR1-U2OS beta-arrestin-GFP spot imaging, agonist mode; activation, % at 20 µM; 0.17% of 330,000 active; AID 493036;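 active means activation at or above 40% of the spot to cytoplasm intensity ratio, with at least 20 cells analyzed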
GRK2 inh: blocks RNA aptamer binding to human GRK2; bead flow cytometry, FAM-aptamer displacement from GRK2; AID 488847; inhibition of aptamer binding, % at 10 µM; 0.59% of 330,000 active; P25098;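 active means inhibition of aptamer binding above 40%, roughly 3 SD of noise, on plates passing a quality check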;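 further: median bead fluorescence of bound FAM aptamer so fluorescent compounds give negative values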
Target sequence (P25098 whole entry, looked up): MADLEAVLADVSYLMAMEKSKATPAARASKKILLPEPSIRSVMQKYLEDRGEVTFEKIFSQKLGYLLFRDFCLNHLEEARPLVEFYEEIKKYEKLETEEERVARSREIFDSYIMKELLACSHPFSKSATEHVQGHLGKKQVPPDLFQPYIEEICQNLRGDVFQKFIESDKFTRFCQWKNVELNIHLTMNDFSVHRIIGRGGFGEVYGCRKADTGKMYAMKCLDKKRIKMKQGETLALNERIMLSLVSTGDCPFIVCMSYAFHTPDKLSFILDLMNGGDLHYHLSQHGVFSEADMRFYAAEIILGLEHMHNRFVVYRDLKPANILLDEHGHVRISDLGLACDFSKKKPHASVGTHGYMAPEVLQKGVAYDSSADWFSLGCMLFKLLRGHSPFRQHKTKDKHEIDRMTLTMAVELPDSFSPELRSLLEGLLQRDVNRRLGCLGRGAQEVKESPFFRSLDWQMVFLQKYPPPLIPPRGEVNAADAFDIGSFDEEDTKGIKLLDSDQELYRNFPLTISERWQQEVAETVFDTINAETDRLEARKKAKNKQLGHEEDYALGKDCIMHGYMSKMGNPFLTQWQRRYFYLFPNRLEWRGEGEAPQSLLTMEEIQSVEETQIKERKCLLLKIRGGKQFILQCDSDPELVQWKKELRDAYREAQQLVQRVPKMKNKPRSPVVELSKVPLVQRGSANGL
MIN6 prolif-1: MIN6 beta-cell proliferation induction | proliferation, % at 10 µM | AID 2380 | 0.29% of 330,000 active | MIN6 cells proliferation, ATPlite luminescence, 48 h; cells starved in 0.2% serum; 100% = growth in 10% serum;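 active means compounds whose signal lies at least 3.5 SD above the mean of all wells on their plate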
MIN6 prolif-2: confirmation of inducers of beta-cell replication in MIN6 cells; shares compounds with MIN6 prolif-1; MIN6 beta-cell proliferation, ATPlite luminescence, 48 h; cells kept in 0.2% serum; scaled between 0.2% and 10% serum; proliferation increase, % at 50 µM; 920 tested, under 10 active;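 active means proliferation increase above 40% at any of the four tested concentrations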
Of the large screens only hits and unclear results are named; the others gave an inactive call (follow-up assays come after a bar, where shown). An excerpt weighted towards active compounds, which were near 1.2% of everything screened.

C=CCn1c(=O)c(C=Nc2cccnc2Cl)c(O)n(CCCC)c1=O	none
COc1ccc(OC)c(N2C(=O)/C(=C/c3ccco3)C(=O)NC2=S)c1	GRK2 inh 100
CC1C(C)N1CC(O)Cn1ccnc1[N+](=O)[O-] (stereo not drawn)	none
O=C1NC(=O)C(=Cc2ccc(-c3ccc(Cl)cc3)o2)C(=O)N1	NTR1 ag 41
CCOC(=O)c1ccc(NC(=O)c2c(O)[nH]c(=O)[nH]c2=O)cc1	none
Cc1cc(/C=C2\C(=O)NC(=O)N(Cc3ccco3)C2=O)c(C)n1-c1ccc(C(=O)O)cc1	none
CN1/C(=C\C=Nc2ccccc2)C(C)(C)c2ccccc21	none
O=C1NC(=S)N(c2ccc(F)cc2)C(=O)/C1=C/c1ccco1	GRK2 inh 99
Cc1cccc(N2C(=O)NC(=O)/C(=C/c3ccc([N+](=O)[O-])o3)C2=O)c1	GRK2 inh 44 (no result: Platelet DG rel, NTR1 ag, MIN6 prolif-1)
CC(N)Cc1ccccc1Sc1ccc(O)cc1 (stereo not drawn)	Platelet DG rel 76
COc1ccc(N2CCN(CCCN)CC2)cc1	Platelet DG rel 63
CN1c2ccc([N+](=O)[O-])cc2CC2(C(=O)NC(=O)N(c3ccc(Br)cc3)C2=O)C1c1ccccc1 (stereo not drawn)	none
O=C1NC(=O)N(c2ccc3c(c2)OCO3)C(=O)/C1=C/c1cccs1	GRK2 inh 44
CC(C)n1nnnc1CN1CCN(C)CC1	none
CCCOC(=O)c1ccc(-[n+]2c(-c3ccccc3)cc(-c3ccccc3)cc2-c2ccccc2)cc1	NTR1 ag 40
CN1/C(=C\C=C\C2=[N+](C)c3ccc4ccccc4c3C2(C)C)C(C)(C)c2ccccc21	GRK2 inh 84 (no result: Platelet DG rel)
CN(C)C(=O)On1c(-c2ccccc2)nc2ccc(Cl)cc21	MIN6 prolif-1 12 | MIN6 prolif-2 inactive
O=c1[nH]c(O)c(/C=C2/C=CC(c3cc(Cl)ccc3Cl)=N2)c(=O)[nH]1	NTR1 ag 46
COc1ccc(CC(C)NC2CCCCCC2)cc1 (stereo not drawn)	MIN6 prolif-1 6.1 | MIN6 prolif-2 inactive
COc1ccc(/C=C2/C(=O)NC(=O)N(Cc3ccco3)C2=O)cc1	GRK2 inh 82
O=C(NC(C(Cl)Cl)N1CCOCC1)c1ccccc1 (stereo not drawn)	none
CC(Cc1ccccc1Sc1ccc(O)cc1)N(C)C (stereo not drawn)	none
COC(=O)C1=C(c2ccc(F)cc2F)C[C@@H]2CC[C@H]1N2C(=O)NCc1ccco1	none (no result: Platelet DG rel)
CCOc1ccc(NC(=O)c2c(O)[nH]c(=O)[nH]c2=O)cc1	Platelet DG rel 56 (no result: GRK2 inh)
NC(Cc1ccccc1)c1nc(-c2ccccc2)no1 (stereo not drawn)	none
CN1CC(C#N)C2(O)c3ccccc3CCC2C1 (stereo not drawn)	none
CCn1nc(-c2ccccc2)nc2c(=O)n(C)c(=O)nc1-2	GRK2 inh 54
O=C(C(=C1N(Cc2ccc(Cl)nc2)CCN1Cc1ccc(Cl)nc1)[N+](=O)[O-])C(Cl)Cl	GRK2 inh 44
O=C1NC(=O)N(c2ccc3c(c2)OCO3)C(=O)/C1=C/c1ccsc1	none
Cc1ccsc1C(=O)C1CCCN(Cc2cc(C(C)C)n[nH]2)C1 (stereo not drawn)	none
Cc1c(CC(=O)N2C[C@H]3C[C@@H](C2)c2cccc(=O)n2C3)c(=O)oc2cc(O)c(Cl)cc12	none
CSCCC(N=Cc1c(O)n(-c2ccc(Cl)cc2)c(=O)[nH]c1=O)C(=O)OC(C)(C)C (stereo not drawn)	none
COc1ccc(-c2nc3ccccc3n2OC(=O)N(C)C)cc1	none
CCN(CC)S(=O)(=O)c1ccc(N=Cc2c(O)n(-c3ccccc3)c(=O)[nH]c2=O)cc1	none
CCCCCCn1c(=O)c(C(=O)Nc2ncccc2C)c(O)c2ccccc21	MIN6 prolif-1 6.6 | MIN6 prolif-2 inactive
CC1CCCCC1NC1CCN(C)CC1 (stereo not drawn)	MIN6 prolif-1 6.0 | MIN6 prolif-2 inactive
COc1ccc(NC(=O)C2C3CCC(O3)C2C(=O)O)c(OC)c1 (stereo not drawn)	MIN6 prolif-1 6.7 | MIN6 prolif-2 inactive
CC(=O)OC1(c2ccccc2)CCN(C2CCCCC2)CC1C (stereo not drawn)	none
CC1=Nc2ccccc2/C1=C/c1c(O)[nH]c(=O)[nH]c1=O	none
Cc1cc(/C=C2\C(=O)NC(=O)N(Cc3ccccc3)C2=O)c(C)n1-c1ccc(Cl)c(C(=O)O)c1	GRK2 inh 100
Cc1ccc(/C=C2\C(=O)NC(=S)N(c3cccc(F)c3)C2=O)o1	none
